About 2,000 (36%) of roughly 5,500 compounds were called active. Not shown: some 18% with an inconclusive outcome. No stated cut-off is given here; in the data, active means normalized growth mostly below about 0.91 (no sharp cut-off); inconclusive means no clear call, values can overlap the other calls; inactive means mostly above about 0.92. The list shows a part of the results.
Experiment: chemical genetic growth profiling, strain panel (AID 1159580);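 further: tested at 20 µM; growth read once vehicle control cultures reached saturation at 30 °C; 1 = growth at the plate median or of vehicle wells; lower values mean less growth of the strain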
Conditions: growth OD

Measured: normalized growth

C[C@H]1CC2C([C@@H](O)C[C@@]3(C)C2CC[C@]3(O)C(=O)CO)[C@@]2(C)C=CC(=O)C=C12 (some centres not stated)
inactive: S. cerevisiae deletion strains, locus YJR075W, strain HOC1, hits give low values 1.01 | S. cerevisiae deletion strains, locus YKL009W, strain mrt4, hits give low values 0.997 | S. cerevisiae deletion strains, locus YKL068W, hits give low values 0.999 | S. cerevisiae deletion strains, locus YKL085W, strain MDH1 (second series), hits give low values 1 | S. cerevisiae deletion strains, locus YKL085W, strain MDH1, hits give low values 1 | S. cerevisiae deletion strains, locus YKL160W, strain elf1, hits give low values 0.975 | S. cerevisiae deletion strains, locus YKL190W, strain CNB1, hits give low values 0.995 | S. cerevisiae deletion strains, locus YKR001C, strain vps1, hits give low values 1.02 | S. cerevisiae deletion strains, locus YKR026C, strain gcn3, hits give low values 0.999 | S. cerevisiae deletion strains, locus YKR091W, strain srl3, hits give low values 1.01 | S. cerevisiae deletion strains, locus YLL001W, strain dnm1, hits give low values 0.96 | S. cerevisiae deletion strains, locus YLL026W, hits give low values 0.982 | S. cerevisiae deletion strains, locus YLL041C, strain sdh2, hits give low values 1.01 | S. cerevisiae deletion strains, locus YLR027C, strain aat2, hits give low values 0.985 | S. cerevisiae deletion strains, locus YLR039C, strain RIC1, hits give low values 0.982 | S. cerevisiae deletion strains, locus YLR058C, strain SHM2, hits give low values 0.999 | S. cerevisiae deletion strains, locus YLR102C, strain apc9, hits give low values 1.02 | S. cerevisiae deletion strains, locus YLR113W, strain HOG1, hits give low values 1.03 | S. cerevisiae deletion strains, locus YLR221C, strain rsa3, hits give low values 1.01 | S. cerevisiae deletion strains, locus YLR258W, strain gsy2, hits give low values 1.01 | S. cerevisiae deletion strains, locus YLR262C, strain YPT6 (second series), hits give low values 0.968 | S. cerevisiae deletion strains, locus YLR262C, strain YPT6, hits give low values 0.996 | S. cerevisiae deletion strains, locus YLR268W, strain sec22, hits give low values 1.07 | S. cerevisiae deletion strains, locus YLR320W, strain mms22, hits give low values 0.989 | S. cerevisiae deletion strains, locus YLR330W, strain CHS5, hits give low values 0.999 | S. cerevisiae deletion strains, locus YLR342W, strain FKS1 (second series), hits give low values 1.01 | S. cerevisiae deletion strains, locus YLR342W, strain FKS1, hits give low values 0.985 | S. cerevisiae deletion strains, locus YLR357W, strain rsc2, hits give low values 0.996 | S. cerevisiae deletion strains, locus YLR370C, strain arc18, hits give low values 0.992 | S. cerevisiae deletion strains, locus YLR371W, strain rom2, hits give low values 1.01 | S. cerevisiae deletion strains, locus YLR384C, strain iki3, hits give low values 0.996 | S. cerevisiae deletion strains, locus YLR418C, strain cdc73, hits give low values 1.01 | S. cerevisiae deletion strains, locus YML016C, strain PPZ1, hits give low values 1.01 | S. cerevisiae deletion strains, locus YML032C, strain rad52, hits give low values 1.04 | S. cerevisiae deletion strains, locus YML120C, strain ndi1, hits give low values 0.973 | S. cerevisiae deletion strains, locus YML124C, strain tub3, hits give low values 1.01 | S. cerevisiae deletion strains, locus YMR058W, strain fet3, hits give low values 0.994 | S. cerevisiae deletion strains, locus YMR078C, strain ctf18, hits give low values 1.01 | S. cerevisiae deletion strains, locus YMR125W, strain sto1, hits give low values 1.01 | S. cerevisiae deletion strains, locus YMR129W, hits give low values 1 | S. cerevisiae deletion strains, locus YMR205C, strain PFK2, hits give low values 0.993 | S. cerevisiae deletion strains, locus YMR223W, strain ubp8, hits give low values 0.986 | S. cerevisiae deletion strains, locus YMR231W, strain pep5, hits give low values 0.991 | S. cerevisiae deletion strains, locus YMR263W, strain SAP30, hits give low values 1 | S. cerevisiae deletion strains, locus YMR307W, strain GAS1, hits give low values 1 | S. cerevisiae deletion strains, locus YNL067W, strain RPL9B, hits give low values 1.03 | S. cerevisiae deletion strains, locus YNL071W, strain lat1, hits give low values 1 | S. cerevisiae deletion strains, locus YNL128W, strain TEP1, hits give low values 0.982 | S. cerevisiae deletion strains, locus YNL153C, strain GIM3, hits give low values 1.01 | S. cerevisiae deletion strains, locus YNL183C, strain NPR1, hits give low values 0.994 | S. cerevisiae deletion strains, locus YNL209W, strain ssb2, hits give low values 1.02 | S. cerevisiae deletion strains, locus YNL233W, strain BNI4, hits give low values 1.01 | S. cerevisiae deletion strains, locus YNL248C, strain rpa49, hits give low values 1.01 | S. cerevisiae deletion strains, locus YNL250W, strain rad50, hits give low values 1.01 | S. cerevisiae deletion strains, locus YNL271C, strain bni1, hits give low values 1.01 | S. cerevisiae deletion strains, locus YNL298W, strain CLA4, hits give low values 1.01 | S. cerevisiae deletion strains, locus YNL307C, strain MCK1, hits give low values 1.02 | S. cerevisiae deletion strains, locus YNL322C, strain KRE1 (second series), hits give low values 1 | S. cerevisiae deletion strains, locus YNL322C, strain KRE1, hits give low values 0.992 | S. cerevisiae deletion strains, locus YNR049C, strain mso1, hits give low values 1 | S. cerevisiae deletion strains, locus YNR052C, strain pop2, hits give low values 1.02 | S. cerevisiae deletion strains, locus YOL006C, strain TOP1, hits give low values 1.04 | S. cerevisiae deletion strains, locus YOL012C, strain htz1 1.61 | S. cerevisiae deletion strains, locus YOL147C, strain pex11, hits give low values 1.01 | S. cerevisiae deletion strains, locus YOR001W, strain rrp6, hits give low values 0.966 | S. cerevisiae deletion strains, locus YOR061W, strain CKA2, hits give low values 1 | S. cerevisiae deletion strains, locus YOR069W, strain VPS5, hits give low values 1 | S. cerevisiae deletion strains, locus YOR070C, strain gyp1, hits give low values 1 | S. cerevisiae deletion strains, locus YOR080W, strain dia2, hits give low values 0.986 | S. cerevisiae deletion strains, locus YOR083W, strain WHI5, hits give low values 0.959 | S. cerevisiae deletion strains, locus YOR106W, strain vam3, hits give low values 0.987 | S. cerevisiae deletion strains, locus YOR136W, strain idh2, hits give low values 1.01 | S. cerevisiae deletion strains, locus YOR144C, strain elg1, hits give low values 1.01 | S. cerevisiae deletion strains, locus YOR184W, strain ser1, hits give low values 1 | S. cerevisiae deletion strains, locus YOR231W, strain MKK1, hits give low values 1.02 | S. cerevisiae deletion strains, locus YOR265W, strain rbl2, hits give low values 0.995 | S. cerevisiae deletion strains, locus YOR270C, strain vph1, hits give low values 1.02 | S. cerevisiae deletion strains, locus YOR290C, strain snf2, hits give low values 1 | S. cerevisiae deletion strains, locus YOR316C, strain cot1, hits give low values 1.01 | S. cerevisiae deletion strains, locus YPL051W, strain arl3, hits give low values 0.988 | S. cerevisiae deletion strains, locus YPL055C, strain LGE1, hits give low values 0.982 | S. cerevisiae deletion strains, locus YPL078C, strain atp4, hits give low values 0.959 | S. cerevisiae deletion strains, locus YPL106C, strain sse1, hits give low values 1.02 | S. cerevisiae deletion strains, locus YPL240C, strain hsp82, hits give low values 1.01 | S. cerevisiae deletion strains, locus YPL241C, strain CIN2, hits give low values 0.996 | S. cerevisiae deletion strains, locus YPL256C, strain CLN2, hits give low values 1.1 | S. cerevisiae deletion strains, locus YPR119W, strain clb2, hits give low values 1.01 | S. cerevisiae deletion strains, locus YPR141C, strain kar3, hits give low values 1.01 | S. cerevisiae deletion strains, locus YPR163C, strain tif3, hits give low values 1.02 | S. cerevisiae deletion strains, locus YPR167C, strain met16, hits give low values 1.01 | S. cerevisiae deletion strains, strain wtn01, hits give low values 1.03 | S. cerevisiae strains, strain wild type, hits give low values 0.998

From PubChem BioAssay AID1159580 (chemical genetic matrix, 2015)
